In the supplement of paper PMC7595190:
A number with no mark means an inactive call.

Legend:
Experiment in all cases: CellTox Green cytotoxicity fluorescence relative to DMSO vehicle (fold of vehicle RFU); higher = more cell death (loss of membrane integrity), active = 2 or more
CMK = system: CMK
In short: (§1)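 Single compounds from the Selleckchem apoptosis library were applied at final 0.01, 0.1 and 1 µM (0.1% DMSO vehicle) to MV4-11, CMK and Kasumi-1 cells seeded at 4.0 × 10^4 cells per well with CellTox Green reagent. After incubation at 37 °C, 5% CO2, fluorescence was read at 24, 48 and 72 h. Cytotoxicity, meaning loss of membrane integrity, is shown as fold of the DMSO vehicle signal.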

Kasumi-1 = system: Kasumi-1
In short: as §1

MV4-11 = system: MV4-11
In short: as §1

| SMILES | CellTox Green cytotoxicity fluorescence (CMK; 0.01 µM, 24 h) | CellTox Green cytotoxicity fluorescence (CMK; 0.01 µM, 48 h) | CellTox Green cytotoxicity fluorescence (CMK; 0.01 µM, 72 h) | CellTox Green cytotoxicity fluorescence (CMK; 0.1 µM, 24 h) | CellTox Green cytotoxicity fluorescence (CMK; 0.1 µM, 48 h) | CellTox Green cytotoxicity fluorescence (CMK; 0.1 µM, 72 h) | CellTox Green cytotoxicity fluorescence (CMK; 1 µM, 24 h) | CellTox Green cytotoxicity fluorescence (CMK; 1 µM, 48 h) | CellTox Green cytotoxicity fluorescence (CMK; 1 µM, 72 h) | CellTox Green cytotoxicity fluorescence (Kasumi-1; 0.01 µM, 24 h) | CellTox Green cytotoxicity fluorescence (Kasumi-1; 0.01 µM, 48 h) | CellTox Green cytotoxicity fluorescence (Kasumi-1; 0.01 µM, 72 h) | CellTox Green cytotoxicity fluorescence (Kasumi-1; 0.1 µM, 24 h) | CellTox Green cytotoxicity fluorescence (Kasumi-1; 0.1 µM, 48 h) | CellTox Green cytotoxicity fluorescence (Kasumi-1; 0.1 µM, 72 h) | CellTox Green cytotoxicity fluorescence (Kasumi-1; 1 µM, 24 h) | CellTox Green cytotoxicity fluorescence (Kasumi-1; 1 µM, 48 h) | CellTox Green cytotoxicity fluorescence (Kasumi-1; 1 µM, 72 h) | CellTox Green cytotoxicity fluorescence (MV4-11; 0.01 µM, 24 h) | CellTox Green cytotoxicity fluorescence (MV4-11; 0.01 µM, 48 h) | CellTox Green cytotoxicity fluorescence (MV4-11; 0.01 µM, 72 h) | CellTox Green cytotoxicity fluorescence (MV4-11; 0.1 µM, 24 h) | CellTox Green cytotoxicity fluorescence (MV4-11; 0.1 µM, 48 h) | CellTox Green cytotoxicity fluorescence (MV4-11; 0.1 µM, 72 h) | CellTox Green cytotoxicity fluorescence (MV4-11; 1 µM, 24 h) | CellTox Green cytotoxicity fluorescence (MV4-11; 1 µM, 48 h) | CellTox Green cytotoxicity fluorescence (MV4-11; 1 µM, 72 h) |
| --- | --- | --- | --- | --- | --- | --- | --- | --- | --- | --- | --- | --- | --- | --- | --- | --- | --- | --- | --- | --- | --- | --- | --- | --- | --- | --- | --- |
| O=C(NS(=O)(=O)c1ccc(Br)s1)c1ccc(Cl)cc1Cl [Tasisulam] | 0.98 | 0.972 | 0.934 | 0.99 | 0.99 | 0.959 | 0.986 | 1 | 0.903 | 1.02 | 1.02 | 1.01 | 1.01 | 0.99 | 0.984 | 0.975 | 0.963 | 0.96 | 0.957 | 0.955 | 0.954 | 0.99 | 0.984 | 0.992 | 1 | 0.989 | 1 |
| COCC[n+]1c2c(n(Cc3cnccn3)c1C)C(=O)c1ccccc1C2=O [Sepantronium Bromide] | 0.916 | 0.91 | 0.922 | 0.955 | 1.02 | 0.927 | 1.06 | 1.53 | 1.41 | 1.02 | 1.03 | 1.11 | 1.08 | 1.41 | 1.57 | 1.5 | 2.08 (active) | 2.15 (active) | 0.95 | 0.938 | 0.957 | 1.02 | 1.83 | 2.14 (active) | 1.35 | 2.26 (active) | 2.48 (active) |
| CC1(C)CCC(c2ccc(Cl)cc2)=C(CN2CCN(c3ccc(C(=O)NS(=O)(=O)c4ccc(N[C@H](CCN5CCOCC5)CSc5ccccc5)c(S(=O)(=O)C(F)(F)F)c4)cc3)CC2)C1 [Navitoclax] | 0.932 | 0.931 | 0.932 | 1.24 | 1.36 | 1.36 | 1.62 | 2.39 (active) | 2.07 (active) | 1.04 | 1 | 1.05 | 1.22 | 1.53 | 1.7 | 1.57 | 2.07 (active) | 2.11 (active) | 0.946 | 1.02 | 1.07 | 1.04 | 1.41 | 1.67 | 1.32 | 2.56 (active) | 2.63 (active) |
| CNC(=O)c1ccc(Nc2ncc(C(F)(F)F)c(NCc3nccnc3N(C)S(C)(=O)=O)n2)cc1 [Defactinib] | 0.942 | 0.942 | 0.941 | 0.923 | 0.931 | 0.915 | 0.945 | 1.01 | 0.889 | 0.961 | 0.964 | 0.942 | 0.955 | 0.958 | 0.956 | 0.931 | 0.985 | 0.991 | 0.944 | 0.943 | 0.952 | 0.955 | 0.991 | 1.01 | 1 | 1.12 | 1.29 |
| COc1ccc(C2=N[C@@H](c3ccc(Cl)cc3)[C@@H](c3ccc(Cl)cc3)N2C(=O)N2CCNC(=O)C2)c(OC(C)C)c1 [Nutlin-3] | 0.981 | 0.982 | 0.971 | 1 | 1.01 | 1.03 | 1.02 | 1.01 | 1.03 | 1.02 | 1.01 | 0.998 | 0.977 | 0.977 | 0.959 | 1.01 | 1.01 | 1.05 | 0.981 | 1 | 0.995 | 0.991 | 0.999 | 1.03 | 1.01 | 1.24 | 1.46 |
